PubChem BioAssay AID1259341 (Broad Institute, 2017)

molecular target: Caspase recruitment domain-containing protein 9 (Homo sapiens) + E3 ubiquitin-protein ligase TRIM62 (Homo sapiens) (UniProt Q9H257+Q9BVG3); assay: CARD9/TRIM62 protein interaction inhibitors – cell lysate, HEK293FT lysates, Luminex bead ELISA, primary screen (AID 1259341); details: PE fluorescence, hits give low values, concentration not given here;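 note: PE anti-Flag signal of Flag-CARD9 captured by myc-TRIM62 beads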
Sequence (Q9BVG3 whole entry, looked up, the tested form may be a part): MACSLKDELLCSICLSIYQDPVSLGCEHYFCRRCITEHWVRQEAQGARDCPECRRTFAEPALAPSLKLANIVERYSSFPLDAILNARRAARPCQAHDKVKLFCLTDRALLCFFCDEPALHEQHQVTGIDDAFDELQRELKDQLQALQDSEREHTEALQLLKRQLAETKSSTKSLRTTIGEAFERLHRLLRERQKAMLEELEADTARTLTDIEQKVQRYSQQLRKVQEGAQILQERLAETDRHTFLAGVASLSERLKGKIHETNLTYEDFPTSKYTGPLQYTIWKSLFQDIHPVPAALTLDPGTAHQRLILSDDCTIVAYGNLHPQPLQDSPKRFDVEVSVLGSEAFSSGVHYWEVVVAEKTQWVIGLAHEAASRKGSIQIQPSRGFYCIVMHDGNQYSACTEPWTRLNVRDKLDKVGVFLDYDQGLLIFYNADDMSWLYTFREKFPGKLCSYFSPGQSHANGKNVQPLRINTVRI
Sequence (Q9H257 whole entry, looked up, the tested form may be a part): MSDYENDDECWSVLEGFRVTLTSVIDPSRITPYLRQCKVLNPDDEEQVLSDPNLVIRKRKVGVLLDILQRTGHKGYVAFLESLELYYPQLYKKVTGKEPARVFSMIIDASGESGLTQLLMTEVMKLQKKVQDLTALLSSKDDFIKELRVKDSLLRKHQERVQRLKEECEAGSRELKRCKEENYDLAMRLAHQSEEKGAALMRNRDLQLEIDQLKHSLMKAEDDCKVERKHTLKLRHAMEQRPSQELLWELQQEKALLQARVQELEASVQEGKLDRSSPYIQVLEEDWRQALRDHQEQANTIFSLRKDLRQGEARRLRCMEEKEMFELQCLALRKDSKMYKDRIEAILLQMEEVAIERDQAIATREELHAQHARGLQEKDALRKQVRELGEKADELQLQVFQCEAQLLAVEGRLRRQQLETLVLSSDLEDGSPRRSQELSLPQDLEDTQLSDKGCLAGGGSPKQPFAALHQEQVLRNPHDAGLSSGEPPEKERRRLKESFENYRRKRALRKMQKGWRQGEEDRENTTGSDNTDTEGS

Activity change, negative = inhibition, inactive:
O=C(Cc1cccs1)Nc1nnc(Cc2ccccc2)s1 10.6%, O=C(N/N=C/C=C/c1ccco1)c1cncc(Br)c1 -8.78%, N#CNc1nc(O)cc(=O)[nH]1 -9.24%, O=C(NCc1ccco1)C1CCCN(S(=O)(=O)c2cccc3nonc23)C1 (stereo unspecified) 0.63%, C[C@H](CO)N1C[C@H](C)[C@@H](CN(C)C(=O)C2CCCCC2)OCCCC[C@H](C)Oc2ccc(NS(=O)(=O)c3ccc(F)cc3)cc2C1=O 9.27%, Fc1ccc(CSc2nnc(-c3cccnc3)n2Cc2ccco2)cc1 0.116%, Cc1nc(C)c(C(=O)Nc2ncc([N+](=O)[O-])s2)o1 -6.18%, CC(C(=O)N1CCCC1)N1CCN(c2ccccc2O)CC1 (stereo unspecified) 5.92%, C(=C\c1ccco1)/c1nc2ccccc2[nH]1 -9.75%, CN1C(=O)C(c2ccccc2[N+](=O)[O-])C(=O)c2ccccc21 (stereo unspecified) 3.98%, O=C(NCC1CCCO1)c1cc(-c2ccco2)nc2ccccc12 (stereo unspecified) -3.93%, COc1ccc(N2CC3=C(N2)c2ccccc2CC3)cc1 25.5%, O=C1c2ccccc2S(=O)(=O)N1Cc1cccc(S(=O)(=O)N2CCOCC2)c1 5.11%, CC(=O)c1cccc(OCC(=O)N(C)CC(=O)NCc2ccco2)c1 -22.5%, COc1cccc(NC(=O)CN(C)C(=O)c2cc3c(s2)CCC3)c1 -19.8%, Cc1ccc(S(=O)(=O)Nc2ccc3c(c2)C(=O)N([C@H](C)CO)C[C@H](C)[C@@H](CN(C)C(=O)C2CCCCC2)OCCCC[C@H](C)O3)cc1 6.06%
